In PubChem BioAssay:
“And” between values parts separate entries of the source, which are not always exact repeats. Identical values can stand only once. The source made the active and inactive calls.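 How the source made its calls, unless noted: active means compounds whose cell count with miR-34 switched on is under 0.7 times the count with it off; inactive means the rest.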

Columns and labels:
[1] = EMT-state selective cytotoxicity in co-culture – imaging, PC-3E GFP, TEM4-18 mCherry, primary screen (AID 1345086;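 active means compounds killing one labelled cell type while sparing the other, by normalised counts and ratio limits, not self-fluorescent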;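 on all read-outs here: cells exposed to compound for 72 h before imaging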;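 on red/green cell ratio (normalised): normalised mesenchymal count divided by normalised epithelial count so high means epithelial killing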); conditions: PC-3E GFP / TEM4-18 mCherry co-culture, imaging cell counts, at 1 µM; for red/green cell ratio (normalised): actives lie on both sides, counts scaled to control wells, 1 = unselective
[2] = viability loss with induced miR-34 in A549 – imaging, A549 dox-inducible miR-34, nuclei and caspase counts, primary screen (AID 1347080); conditions: A549 miR-34 inducible, Hoechst nuclei count, 48 h
[3] = MELAS cybrid and Rieske KO viability enhancers – cell-based, MELAS cybrids, Rieske KO mouse fibroblasts, CellTiter-Glo, primary screen (AID 1508586;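 active means mean z-score across replicates of 1.96 or higher in either the MELAS or the Rieske mutant cell line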;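 further: z relative to plate mean and SD of compound and empty wells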); conditions: low glucose
[4] = blockers of cellular phospholipid synthesis – cell-based, LOPAC library, screen 4, primary screen (AID 1347384; call rule not given here); conditions: animal cells, phospholipid biosynthesis inhibition screen; at 10 µM
[5] = measured here: epithelial PC-3E GFP cell survival
[6] = measured here: mesenchymal TEM4-18 mCherry cell survival
[7] = stronger effect = lower value, cell number ratio, induced over uninduced
[8] = measured here: relative caspase fold change +Dox/-Dox
[9] = measured here: total cells with miR-34 induction, stronger effect = lower value
[10] = measured here: total cells without miR-34 induction
[11] = MELAS cybrid survival, CellTiter-Glo 48 h, stronger effect = higher value
[12] = Rieske KO mouse fibroblast survival, CellTiter-Glo 72 h

| SMILES | red/green cell ratio (normalised) [1] | normalised cell number [1, 5] | normalised cell number [1, 6] | fold change [2, 7] | fold change [2, 8] | cell count [2, 9] | cell count [2, 10] | z-score [3, 11] | z-score [3, 12] | outcome [4] |
| --- | --- | --- | --- | --- | --- | --- | --- | --- | --- | --- |
| Nc1c2ccccc2nc2ccccc12 | 0.95 (inactive) | 0.63 | 0.6 | 2.19 (inactive) | 1 | 782 | 356 | 2.4 (active) | -1.96 | – |
| CCCCC1C(=O)N(c2ccccc2)N(c2ccc(O)cc2)C1=O (stereo unspecified) | 1.01 (inactive) | 1.07 | 1.08 | 0.952 (inactive) and 0.848 (inactive) | 0.53 and 1.48 | 8300 and 10300 | 8720 and 12100 | -1.46 (inactive) | -1.25 | – |
| Nc1ccc(C(=O)O)cc1 | 1 (inactive) | 1.02 | 1.02 | 0.846 (inactive) | 0.809 | 10600 | 12500 | – | – | – |
| C[n+]1cc2c3c(ccc2c2ccc4cc5c(cc4c21)OCO5)OCO3 | 1.2 (inactive) | 0.84 | 1.01 | 0.823 (inactive) and 1.84 (inactive) and 1.11 (inactive) | 0.926 and 0.714 and 1.64 | 552 and 933 and 1830 | 672 and 507 and 1640 | – | – | inactive |
| C[N+](C)(C)CCCCCC[N+](C)(C)C | 0.92 (inactive) | 1.09 | 1 | 0.986 (inactive) and 1.01 (inactive) and 0.859 (inactive) | 0.977 and 0.809 and 0.908 | 10300 and 10200 and 8850 | 10500 and 10100 and 10300 | 0.935 (inactive) | 0.174 | inactive |
| C=CCc1ccccc1OCC(O)CNC(C)C (stereo unspecified) | 1 (inactive) | 1.2 | 1.2 | 0.963 (inactive) and 0.998 (inactive) and 0.909 (inactive) | 1.1 and 1.18 and 0.556 | 10100 and 7510 and 7890 | 10500 and 7520 and 8680 | -0.407 (inactive) and -0.689 (inactive) | -0.409 and 0.651 | inactive |
| Cc1nnc(SCC2=C(C(=O)O)N3C(=O)[C@@H](NC(=O)Cn4cnnn4)[C@H]3SC2)s1 | 0.96 (inactive) | 1.16 | 1.12 | 1.03 (inactive) and 0.804 (inactive) and 0.912 (inactive) | 1.87 and 0.957 and 4.16 | 10400 and 8100 and 11000 | 10100 and 12000 | 0.651 (inactive) | 0.288 | inactive |
| C[N+]1(CCCCC[N+]2(C)CCCC2)CCCC1 | 0.92 (inactive) | 1.09 | 1 | 1.07 (inactive) and 0.91 (inactive) | 0.597 and 1.28 | 10400 and 8690 | 9650 and 9550 | 0.607 (inactive) | 0.539 | inactive |
| CN1Cc2c(N)cccc2C(c2ccccc2)C1 (stereo unspecified) | 0.78 (inactive) | 1.16 | 0.9 | 1.2 (inactive) and 0.943 (inactive) and 0.87 (inactive) | 1.05 and 0.932 and 4.35 | 9850 and 8420 and 10600 | 8240 and 8920 and 12100 | 0.549 (inactive) | 0.0395 | inactive |
| NCCS | 1.27 (inactive) | 0.91 | 1.16 | 1.1 (inactive) and 0.868 (inactive) and 0.893 (inactive) | 0.51 and 1.42 and 2.94 | 11000 and 8060 and 11500 | 9990 and 9290 and 12900 | -0.14 (inactive) | -0.336 | inactive |
| CC(=O)OC(C)C[N+](C)(C)C (stereo unspecified) | 1.16 (inactive) | 0.97 | 1.13 | 0.996 (inactive) and 0.9 (inactive) and 0.916 (inactive) | 1.55 and 1.24 and 1.41 | 9370 and 9670 and 11300 | 9400 and 10700 and 12300 | -0.509 (inactive) | 0.138 | inactive |
| CCN(CC)CCNC(=O)c1ccc(NC(C)=O)cc1 | 1.26 (inactive) | 0.89 | 1.13 | 1.04 (inactive) and 0.905 (inactive) | 1.99 and 4.44 | 10300 and 12600 | 9910 and 14000 | – | – | inactive |
| O=C(O)CCCCCCCC(=O)O | 0.99 (inactive) | 1.08 | 1.07 | 0.959 (inactive) and 0.941 (inactive) | 0.966 and 3.31 | 9890 and 11100 | 10300 and 11800 | – | – | inactive |
| CC(CN(C)C)CN1c2ccccc2CCc2ccccc21 (stereo unspecified) | 1.03 (inactive) | 1.32 | 1.36 | 1.11 (inactive) and 0.82 (inactive) and 0.914 (inactive) | 1.28 and 1.05 and 3.48 | 8450 and 7420 and 11100 | 7640 and 9050 and 12100 | -0.24 (inactive) | -0.99 | inactive |
| CN(C)/N=N/c1nc[nH]c1C(N)=O | 0.71 (inactive) | 1.47 | 1.04 | 0.938 (inactive) and 0.895 (inactive) | 1.29 and 2.08 | 11400 and 9140 | 12200 and 10200 | 0.302 (inactive) | 0.971 | – |
| CCN(CC)C(C)CN1c2ccccc2Sc2ccccc21 (stereo unspecified) | 0.85 (inactive) | 1.09 | 0.92 | 1.11 (inactive) and 0.804 (inactive) and 0.894 (inactive) | 1.02 and 1.63 and 0.788 | 9230 and 7320 and 9620 | 8340 and 9100 and 10800 | -0.553 (inactive) | -0.605 | inactive |
| CC(=O)OCC1=C(C(=O)O)N2C(=O)[C@@H](NC(=O)CSc3ccncc3)[C@H]2SC1 | 1.23 (inactive) | 1 | 1.24 | 0.915 (inactive) | 4.65 | 11600 | 12700 | – | – | – |

| SMILES | red/green cell ratio (normalised) [1] | normalised cell number [1, 5] | normalised cell number [1, 6] | fold change [2, 7] | fold change [2, 8] | cell count [2, 9] | cell count [2, 10] | z-score [3, 11] | z-score [3, 12] | outcome [4] |
| --- | --- | --- | --- | --- | --- | --- | --- | --- | --- | --- |
| CC(C)NNC(=O)c1ccncc1 | 0.73 (inactive) | 1.3 | 0.95 | 1.01 (inactive) and 0.987 (inactive) and 0.902 (inactive) | 0.707 and 0.895 and 1.13 | 10400 and 9260 and 10200 | 10300 and 9380 and 11300 | -0.146 (inactive) and 0.243 (inactive) | -0.0689 and -0.0455 | inactive |
| Oc1ccc(Cl)c2cccnc12 | 1.13 (inactive) | 1.27 | 1.45 | 0.902 (inactive) | 0.654 | 10900 | 12000 | – | – | – |
| Oc1c(Cl)cc(Cl)cc1Sc1cc(Cl)cc(Cl)c1O | 0.99 (inactive) | 1.15 | 1.14 | 0.771 (inactive) | 1.86 | 8360 | 10800 | – | – | – |
| Cc1cc(N)c2ccccc2[n+]1CCCCCCCCCC[n+]1c(C)cc(N)c2ccccc21 | 0.87 (inactive) | 1.15 | 1 | 1.04 (inactive) and 0.959 (inactive) | 1.28 and 1.58 | 1900 and 2180 | 1830 and 2270 | -3.39 (inactive) | -2.46 | inactive |
| CN(C)CCOC(=O)COc1ccc(Cl)cc1 | 0.89 (inactive) | 0.98 | 0.87 | 1.05 (inactive) and 0.847 (inactive) and 0.935 (inactive) | 2.3 and 1.11 and 0.787 | 9260 and 9320 and 8720 | 8800 and 11000 and 9330 | -0.229 (inactive) and 0.0507 (inactive) | -0.156 and 1.13 | inactive |
| NCCCC(=O)O | 0.83 (inactive) | 1.17 | 0.97 | 1.09 (inactive) | 1.86 | 10000 | 9160 | – | – | inactive |
| CC(=O)Nc1ccc(S(=O)(=O)Nc2ccc([N+](=O)[O-])cc2)cc1 | 0.81 (inactive) | 1.34 | 1.08 | 0.908 (inactive) | 3.51 | 11400 | 12500 | – | – | – |
| CCCCCN(CCCCC)C(=O)C(CCC(=O)O)NC(=O)c1ccc(Cl)c(Cl)c1 (stereo unspecified) | 0.82 (inactive) | 1.1 | 0.9 | 1 (inactive) and 0.871 (inactive) and 0.904 (inactive) | 0.913 and 1.58 and 1.45 | 9880 and 9710 and 9580 | 9840 and 11100 and 10600 | 0.699 (inactive) and -0.377 (inactive) | -0.146 and -1.36 | inactive |
| CCN(CC)CCNC(=O)c1cc(Br)c(N)cc1OC | 0.92 (inactive) | 0.97 | 0.89 | 0.86 (inactive) | 1.23 | 8310 | 9660 | -0.546 (inactive) | 0.146 | – |
| CC(=O)OCC1=C(C(=O)O)N2C(=O)[C@@H](NC(=O)Cc3cccs3)[C@H]2SC1 | 1.02 (inactive) | 1.21 | 1.23 | 1.04 (inactive) and 0.943 (inactive) and 0.907 (inactive) | 2.01 and 1.12 and 1.53 | 10600 and 8990 and 11000 | 10300 and 9530 and 12100 | -0.988 (inactive) | -1.16 | inactive |
| CN(C)CCCN1c2ccccc2Sc2ccc(C(F)(F)F)cc21 | 1.26 (inactive) | 0.93 | 1.17 | 1.11 (inactive) and 0.899 (inactive) and 0.891 (inactive) | 0.594 and 1.31 and 3.14 | 1420 and 7820 and 9630 | 1280 and 8700 and 10800 | -0.173 (inactive) | 0.266 | inactive |
| O=C1OC(c2ccc(O)cc2)(c2ccc(O)cc2)c2ccccc21 | 1.12 (inactive) | 0.94 | 1.05 | 0.823 (inactive) | 1.14 | 10900 | 13200 | – | – | – |
| CCN(CC)C(=O)c1cccc(C)c1 | 1.18 (inactive) | 1 | 1.19 | 0.989 (inactive) | 1.76 | 11700 | 11800 | – | – | – |
| CN(C)[C@@H]1C(=O)C(C(N)=O)=C(O)[C@@]2(O)C(=O)C3=C(O)c4c(O)ccc(Cl)c4[C@@H](O)[C@H]3C[C@@H]12 | 0.96 (inactive) and 1.05 (inactive) | 1.09 and 1.32 | 1.05 and 1.38 | 1 (inactive) and 0.852 (inactive) and 0.887 (inactive) | 0.853 and 1.42 and 3.05 | 2520 and 7990 and 10000 | 2520 and 9380 and 11300 | 0.25 (inactive) | -1.49 | inactive |
| O=C(O)c1cc(=O)c2ccccc2o1 | 0.88 (inactive) | 0.88 | 0.78 | 0.884 (inactive) | 1.39 | 8030 | 9090 | -0.239 (inactive) | -0.17 | – |
| CCN(CC)CCNC(=O)c1cc(S(C)(=O)=O)ccc1OC | 1.26 (inactive) | 0.93 | 1.16 | 0.998 (inactive) and 0.882 (inactive) and 0.896 (inactive) | 1.76 and 0.709 and 3.36 | 9610 and 9280 and 12200 | 9630 and 10500 and 13600 | 0.496 (inactive) | -0.0746 | inactive |
